This is an account of results in PubChem BioAssay (EPA / NIEHS).

Several values for one entry are separate records, joined by “and”; a condition that tells them apart may be missing. Equal values may be shown once. Results filed as inconclusive are left out. Where a structure was tested more than once in an assay, its records may differ in their call. Activity calls are given as the source filed them. How the source made its calls: active means hit-call score of the fitted dose curve at least 0.9, where 1 is the maximum; inconclusive means response in the unintended direction; inactive means score below 0.9. Peptide text beside a SMILES is read from it.

Cellular tumor antigen p53 (Homo sapiens), sequence (P04637 whole entry, looked up, the tested form may be a part): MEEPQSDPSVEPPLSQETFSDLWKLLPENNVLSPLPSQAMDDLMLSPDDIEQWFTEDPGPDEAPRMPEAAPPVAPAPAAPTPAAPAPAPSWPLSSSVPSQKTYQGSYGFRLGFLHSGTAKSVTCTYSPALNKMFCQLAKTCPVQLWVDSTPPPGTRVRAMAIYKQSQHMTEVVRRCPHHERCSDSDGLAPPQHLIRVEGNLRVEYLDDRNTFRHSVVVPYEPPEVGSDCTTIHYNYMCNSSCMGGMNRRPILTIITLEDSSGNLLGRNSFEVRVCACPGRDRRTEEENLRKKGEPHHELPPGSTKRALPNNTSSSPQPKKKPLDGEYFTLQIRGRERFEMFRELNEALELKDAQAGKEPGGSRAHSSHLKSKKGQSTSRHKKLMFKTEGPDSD

This experiment has as its target Cellular tumor antigen p53 (Homo sapiens) (UniProt P04637). As to the kind of experiment: TOX21_p53_BLA_p5_ratio: Tox21 HCT-116 p53 Agonism Beta-lactamase Assay, Ratio, Phase 5 (AID 2283599). The source says: TOX21_p53_BLA_p5 is a cell-based, single-readout assay that uses HCT116, a human intestinal cell line, […] in a 1536-well plate.TOX21_p53_BLA_p5_ratio is an assay readout measuring reporter gene via receptor activity and designed using inducible reporter (beta lactamase induction) detected with GAL4 b-lactamase reporter gene. The signal is derived from the ratio of cleaved (ch2) to uncleaved (ch1) reporter gene substrate used as the measure of target activity.Data from the assay component TOX21_p53_BLA_p5_ratio was analyzed into 1 assay endpoint. This assay endpoint, TOX21_p53_BLA_p5_ratio, was analyzed in the positive analysis fitting direction relative to DMSO as the negative control and baseline of activity. Using a type of inducible reporter, gain-of-signal activity can be used to understand changes in the reporter gene as they relate to the gene TP53. Furthermore, this assay endpoint can be referred to as a primary readout, because this assay has produced multiple assay endpoints and this ratio serves a reporter gene function to understand target activity. To generalize the intended target to other relatable targets, this assay endpoint is annotated to the DNA binding intended target family, where the subfamily is tumor suppressor.
Thawing Method: Place 14 mL of pre-warmed thaw medium into a 15 mL of conical tub. Remove the vial of cells to be thawed from liquid nitrogen and thaw rapidly by placing at 37C in a water bath with gentle agitation for 1-2 minutes. Decontaminate the vial by wiping with 70% ethanol before opening in a biological safety cabinet. Transfer the vial contents drop-wise into 14 mL of thaw medium in a sterile 15-mL conical tub. Centrifuge cells at 900 rpm for 4 minutes and resuspend in thaw medium. Transfer contents to the T75 tissue culture flask containing Thaw Medium and place flask in a humidified 37C/5% CO2 incubator. Switch to growth medium at first passage.Propagation Method: Aspirate medium, rinse once in DPBS, add 0.25% Trypsin/EDTA and swirl to coat the cell evenly. Add an equal volume of Growth Medium to inactivate Trypsin after 2-3 minutes incubation at 37C. Centrifuge cells at 900 rpm for 4 minutes and resuspend in growth medium. Cell should be passage or fed at least twice a week.Assay Protocol: Harvest cells from culture in growth medium and resuspend in assay medium. 2.2 Dispense 4000 cells/5 uL/well into 1536-well black/clear bottom plates using a Multidrop dispenser. After the cells were incubated at 37C for 5 hours, 23 nL of compounds dissolved in DMSO were transferred to the assay plate by a PinTool resulting in a 217-fold dilution. Incubate the plates for 16 hours at 37C, 5% CO2. Add 1 uL of 6X LiveBLAzer FRET B/G (CCF4-AM) Substrate Mixture to each well using a BioRAPTR dispenser and incubate the plates at room temperature for 2 hours. Measure fluorescence intensity at 460 and 530 nm emission and 405 nm excitation by an Envision detector. Data is expressed as the ratio of 460nm/530nm emissions. Add 4 uL of Cell-titer Glo to each well using BioRAPTR and incubate the plates at room temperature for 2 hours. Measure fluorescence intensity by a VewLux plate reader.
In the case of `CC1C(C)(C)C2=C(C(=O)CCC2)C1(C)C` (stereo not given), the result was inactive. For `CC1CCC(C(C)(C)S)C(=O)C1` (stereo not given), the result was inactive. `CCC1COC(=O)O1` (stereo not given): the outcome was inactive. Still for that read-out and setting: in the case of `Fc1ccc(Br)cc1` it was “inactive”; in that of `C=CCNCC=C`, “inactive”; in that of `CCCCCCCCCCCCCCCCCCOS(=O)(=O)O`, “inactive”. The same measure, in the same setting: the entry for `CCOC(=O)/C=C\C(=O)OCC` is “inactive”; for `CC(=O)OCC=C(C)C` it is “inactive”. `CCCCC1CCC(=O)O1` (stereo not given): the outcome was inactive.

Turning to `CC1=CC=C(C(C)C)CC1`, the result was inactive. Same read-out and setting: in the case of `Oc1ccc(/C=C/c2cc(O)cc(O)c2)cc1` it was “inactive”; in that of `COc1ccc(C(=O)c2ccccc2)c(O)c1`, “inactive”. Take `CO[Si](CCCS)(OC)OC`: the result was inactive. Regarding `CC(C)OC(=O)c1ccccc1`, the result was inactive. `C=C1C[C@H]2[C@@H]3C=C(C)C4=CC(=O)CC[C@]4(C)[C@H]3CC[C@]2(C)[C@@]1(OC(C)=O)C(C)=O`: the result was inactive. `CC(=O)CCC=C(C)C`: the result was inactive. Same read-out and setting: the entry for `CCC(C)(O)CCCC(C)C` (stereo not given) is “inactive”; for `COC(=O)CC(C)CCC=C(C)C` (stereo not given) it is “inactive”; for `CCOC(=O)C1=NOC(c2ccccc2)(c2ccccc2)C1` it is “inactive”.

As for `CC(=O)OC/C=C(/C)CCC=C(C)C`, the result was inactive. For the compound `CN(C)c1ccc2nc3ccc(=[N+](C)C)cc-3sc2c1`, the outcome was inactive; the AC50 is 45.7 µM (active) and 13 µM (active).

Take `O=C(O)C1CCC(C(=O)O)CC1` (stereo not given): the result was inactive.

For the compound `O=C(Nc1ccccc1)c1cc(Cl)ccc1O`, the AC50 was 13.7 µM (active). With `C=CCCCCCCCCO`, the result was inactive. In the case of `Oc1ccc(-c2ccccc2)c(Cl)c1`, the result was inactive. The same measure, in the same setting: the entry for `CCCCOCCOC(=O)COc1ccc(Cl)cc1Cl` is “inactive”. On the same count and under the same terms, the entry for `CC12CCC(CC1)C(C)(C)O2` is “inactive”. With `c1ccc(Nc2cccc3ccccc23)cc1`, the AC50 is 82.2 µM (active) and the result was inactive.

Take `CCCCCCCOC(=O)c1ccc(O)cc1`: the AC50 was 74.3 µM (active) and the outcome was inactive. Turning to `CC(C)(C)C1CCC(=O)CC1`, the result was inactive. On the same count and under the same terms, the entry for `CC(C)c1cccc(C(C)C)c1N` is “inactive”; for `CC(C)(O)Cc1ccccc1` it is “inactive”; for `CC(=O)c1ccc(S(=O)(=O)NC(=O)NC2CCCCC2)cc1` it is “inactive”. On the same count and under the same terms, the entry for `COC(=O)[C@H](Cc1ccccc1)NC(=O)[C@@H](N)CC(=O)O` (H-Asp-Phe-OMe) is “inactive”. Same read-out and setting: the entry for `O=C(O)CCCC(=O)O` is “inactive”; for `CCCCCCCCCC(C)=O` it is “inactive”; for `CCCCNS(=O)(=O)c1ccc(C)cc1` it is “inactive”.

In general, AC50 refers to the midpoint of the concentration-response curve, whichever way the signal moves.
